Shown are actives, neighbours in structure and some others; about 1.7% of the full set was active somewhere.
HTR5A ag ctr: HTR5A agonists in luminescence cell assay, primary screen, counter-screen for OPRM1-OPRD1 heterodimer agonist project, full-deck HTS | 5-hydroxytryptamine receptor 5A (Homo sapiens), P47898 | cell-based | activation, % at 9.3 µM | actives 0.61% (n = 340,000); in the data active means activation mostly above about 9.5%, no sharp cut-off; inactive means mostly below about 7.6%;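 further: 0% = cells with vehicle only and 100% = reference agonist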
Target sequence (P47898 whole entry, looked up): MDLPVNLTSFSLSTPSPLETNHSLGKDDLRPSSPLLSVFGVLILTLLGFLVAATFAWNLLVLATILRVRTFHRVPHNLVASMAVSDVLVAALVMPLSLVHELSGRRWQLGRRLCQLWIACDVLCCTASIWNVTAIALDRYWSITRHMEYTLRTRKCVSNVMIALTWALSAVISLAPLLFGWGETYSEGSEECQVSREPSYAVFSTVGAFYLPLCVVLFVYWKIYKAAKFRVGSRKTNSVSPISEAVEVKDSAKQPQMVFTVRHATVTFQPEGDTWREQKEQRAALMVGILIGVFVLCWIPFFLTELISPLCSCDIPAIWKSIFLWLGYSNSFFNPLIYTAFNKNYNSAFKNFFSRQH
beta cell repl: inducers of MIN6 beta-cell proliferation, primary screen, ATP luminescence, uHTS; MIN6 cells proliferation, ATPlite luminescence, 48 h; cells starved in 0.2% serum; 100% = growth in 10% serum; proliferation, % at 10 µM; actives 0.29% (n = 330,000); AID 2380, 2010;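 active means compounds whose signal lies at least 3.5 SD above the mean of all wells on their plate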;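 further: 0% = DMSO-treated cells in low-serum medium and 100% = 10% serum control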
OPRM1-OPRD1 ag: agonists of OPRM1-OPRD1 heterodimerization, primary screen, cell-based, luminescence | activation, % at 9.3 µM | cells | AID 504326, 2011 | Mu-type opioid receptor (Homo sapiens) + Delta-type opioid receptor (Homo sapiens), … | actives 0.3% (n = 340,000); in the data active means activation above about 18%;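 further: 0% = vehicle-treated cells and 100% = reference agonist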
HTR5A inv ctr: HTR5A inverse agonists in luminescence cell assay, primary screen, counter-screen for OPRM1-OPRD1 heterodimer inverse agonist project, full-deck HTS. actives 0.083% (n = 340,000). AID 504634, 2011. HTR5A cell line, inverse agonism. inhibition, % at 9.3 µM; in the data active means inhibition mostly above about 23%, no sharp cut-off; inactive means mostly below about 18%;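 further: 0% = cells with DMSO and 100% = no-cell wells with DMSO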
MOR-DOR inv ag: inverse agonists of MOR-DOR heterodimerization, primary screen, cell-based, luminescence; Mu-type opioid receptor (Homo sapiens) + Delta-type opioid receptor (Homo sapiens), …; cell-based MOR-DOR heterodimer luminescence, inverse agonism; inhibition, % at 9.3 µM; actives 0.21% (n = 340,000); AID 504357, 2011; in the data active means inhibition above about 22%, passing the limit was not always enough;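 further: 0% = cells with DMSO and 100% = wells without cells with DMSO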
V-ATPase pH: regulators of yeast V-ATPase proton pumping, primary screen, pHLuorin cytosolic pH fluorescence; actives 0.37% (n = 350,000); response, % at 10 µM; S. cerevisiae; AID 504577, 2011; in the data active means response mostly above about 7.3%, no sharp cut-off; inactive means mostly below about 5.4%; further: actives read high
An asterisk follows results filed as active.

How did CC1CCCN(CC(O)COc2ccc(S(=O)(=O)N3CCCC3)cc2[N+](=O)[O-])C1 (stereo not drawn) do in these assays?
HTR5A ag ctr: -0.4; beta cell repl: 1.5; OPRM1-OPRD1 ag: -1.9; HTR5A inv ctr: 2.9; MOR-DOR inv ag: 7.5; V-ATPase pH: -0.8

How did O=C(COC(=O)[C@@H]1CCCN1S(=O)(=O)c1ccccc1F)Nc1ccc(OC(F)F)cc1 do in these assays?
HTR5A ag ctr: 2.3; beta cell repl: 5.9; OPRM1-OPRD1 ag: -4.6; HTR5A inv ctr: 6.2; MOR-DOR inv ag: 21.5; V-ATPase pH: 2.2

Results for O=C1/C(=C\c2cc(Cl)c(O)c(Cl)c2)SC(=S)N1Cc1ccccc1 ?
HTR5A ag ctr: 2.1; OPRM1-OPRD1 ag: -2.1; HTR5A inv ctr: -7.6; MOR-DOR inv ag: 10.1; V-ATPase pH: 97.1*

How did Cc1ccc(C(=O)N/C(=C/c2cccs2)C(=O)NCCc2c[nH]c3ccccc23)cc1 do in these assays?
HTR5A ag ctr: 14.2*; beta cell repl: 0.0; OPRM1-OPRD1 ag: -1.4; HTR5A inv ctr: -24.1; MOR-DOR inv ag: 7.6; V-ATPase pH: 1.8

What do the screens show for `O=C(CC(c1ccccc1)c1ccco1)Nc1nccs1` (stereo not drawn)?
HTR5A ag ctr: 6.1; beta cell repl: 0.1; OPRM1-OPRD1 ag: 3.2; HTR5A inv ctr: 9.7; MOR-DOR inv ag: -20.1; V-ATPase pH: -0.8

Results for COc1ccc(/C=C/C(=O)OCC(=O)NCCNC(=O)COC(=O)/C=C/c2ccc(OC)cc2)cc1 ?
HTR5A ag ctr: 11.9*; beta cell repl: -2.3; OPRM1-OPRD1 ag: 1.3; HTR5A inv ctr: -43.8; MOR-DOR inv ag: -7.6; V-ATPase pH: -1.9

Results for Cc1ccc2c(c1)N(CC(=O)c1cccc(Cl)c1)C(=O)C(C)O2 (stereo not drawn) ?
HTR5A ag ctr: -3.0; beta cell repl: -1.6; OPRM1-OPRD1 ag: 3.0; HTR5A inv ctr: 2.4; MOR-DOR inv ag: -17.4; V-ATPase pH: -0.7

How did Cc1nnc(SCC(=O)Nc2ccccc2F)n1-c1ccc(F)cc1 do in these assays?
HTR5A ag ctr: 1.4; beta cell repl: 0.9; OPRM1-OPRD1 ag: -0.3; HTR5A inv ctr: -5.5; MOR-DOR inv ag: 1.9; V-ATPase pH: 3.2

How did CCOC(=O)CC(NC(=O)c1cccc2c1C(=O)N(Cc1cccnc1)C2)c1ccc(OC(C)C)cc1 (stereo not drawn) do in these assays?
HTR5A ag ctr: 0.4; beta cell repl: 5.6; OPRM1-OPRD1 ag: -3.3; HTR5A inv ctr: -1.0; MOR-DOR inv ag: 16.4; V-ATPase pH: -0.1

Results for O=C(Nc1ccc2c(c1)OCO2)C1COc2ccccc2O1 (stereo not drawn) ?
HTR5A ag ctr: 3.8; beta cell repl: -1.5; OPRM1-OPRD1 ag: -1.7; HTR5A inv ctr: 4.5; MOR-DOR inv ag: 10.1; V-ATPase pH: 1.2

What do the screens show for `O=c1ccc(N=Nc2ccccc2)ccc1O`?
HTR5A ag ctr: 2.8; OPRM1-OPRD1 ag: 3.9; HTR5A inv ctr: -10.5; MOR-DOR inv ag: -18.5; V-ATPase pH: 44.1*

How did Cn1c(=O)[nH]c(=O)c2c1nc(NC1CCCC1)n2Cc1ccccc1 do in these assays?
HTR5A ag ctr: 10.0*; beta cell repl: -0.4; OPRM1-OPRD1 ag: -1.6; HTR5A inv ctr: -37.9; MOR-DOR inv ag: 7.8; V-ATPase pH: 0.3

How did C#CC(=O)N(c1cccc(OC)c1)C(C(=O)NC1CCCC1)c1cccs1 (stereo not drawn) do in these assays?
HTR5A ag ctr: 28.1*; beta cell repl: -4.6; OPRM1-OPRD1 ag: 28.1*; HTR5A inv ctr: -34.8; MOR-DOR inv ag: -159.5; V-ATPase pH: 1.5

How did COc1ccc(C(=O)N/C(=C/c2cccnc2)C(=O)N2CCCCCC2)cc1OC do in these assays?
HTR5A ag ctr: 8.8*; beta cell repl: -0.8; OPRM1-OPRD1 ag: -1.3; HTR5A inv ctr: -33.2; MOR-DOR inv ag: 6.6; V-ATPase pH: -1.7

Results for O=c1c(Cc2ccc(F)cc2)c(O)ccn1CCc1ccccn1 ?
HTR5A ag ctr: 3.7; beta cell repl: -2.0; OPRM1-OPRD1 ag: -0.2; HTR5A inv ctr: -41.3; MOR-DOR inv ag: 0.8; V-ATPase pH: 0.2

How did COc1ccc(/C(N)=N/OC(=O)c2c(-c3ccccc3Cl)noc2C)cc1OC do in these assays?
HTR5A ag ctr: 12.2*; beta cell repl: -4.6; OPRM1-OPRD1 ag: 12.2; HTR5A inv ctr: -29.0; MOR-DOR inv ag: -67.2; V-ATPase pH: 2.2

Results for COc1cccc(CNC(=O)C(=O)NCC2CCCO2)c1 (stereo not drawn) ?
HTR5A ag ctr: 13.7*; beta cell repl: 1.9; OPRM1-OPRD1 ag: 1.9; HTR5A inv ctr: -29.6; MOR-DOR inv ag: -10.5; V-ATPase pH: -0.7

Results for CC(=O)c1cccc(NS(=O)(=O)c2ccc(NC(=O)N3CCCCC3)cc2)c1 ?
HTR5A ag ctr: 11.4*; beta cell repl: -3.4; OPRM1-OPRD1 ag: -0.8; HTR5A inv ctr: -5.0; MOR-DOR inv ag: 4.0; V-ATPase pH: -1.6

How did COc1ccc(C(=O)NC2CCCCCC2)cc1S(=O)(=O)N1CCCC1 do in these assays?
HTR5A ag ctr: -4.3; beta cell repl: -3.0; OPRM1-OPRD1 ag: -2.4; HTR5A inv ctr: 10.7; MOR-DOR inv ag: 11.5; V-ATPase pH: -4.7

What do the screens show for `CC(C)(C)CC(=O)N1CCC(c2nc3c(nnn3Cc3c(F)cccc3Cl)c(=O)[nH]2)CC1`?
HTR5A ag ctr: 10.7*; beta cell repl: -0.7; OPRM1-OPRD1 ag: -1.3; HTR5A inv ctr: 27.5; MOR-DOR inv ag: 8.1; V-ATPase pH: 0.4

What do the screens show for `CCOC(=O)c1sc(N/N=C/c2cccc(C)c2)nc1C`?
HTR5A ag ctr: -0.5; beta cell repl: -1.8; OPRM1-OPRD1 ag: 3.2; HTR5A inv ctr: -1.6; MOR-DOR inv ag: -18.3; V-ATPase pH: 0.0

What do the screens show for `Cn1nc(C(=O)Nc2ccccc2)c2c1-c1ccccc1S(=O)(=O)C2`?
HTR5A ag ctr: 4.9; beta cell repl: 0.1; OPRM1-OPRD1 ag: -1.4; HTR5A inv ctr: 24.5; MOR-DOR inv ag: 7.5; V-ATPase pH: 14.0*

What do the screens show for `CC(C)CC1C(=O)N(Cc2cn(Cc3ccco3)nn2)CCS(=O)(=O)N1Cc1ccc(-c2ccc(Cl)cc2)cc1` (stereo not drawn)?
V-ATPase pH: -0.3

What do the screens show for `COc1cc(NC(C(=O)Nc2cccc(C(C)=O)c2)c2ccccc2)cc(OC)c1OC` (stereo not drawn)?
HTR5A ag ctr: 12.7*; beta cell repl: 0.0; OPRM1-OPRD1 ag: 1.7; HTR5A inv ctr: -23.3; MOR-DOR inv ag: -9.3; V-ATPase pH: 8.7

What do the screens show for `O=C(NC(=S)Nc1c(Cl)ccc2nsnc12)c1ccco1`?
HTR5A ag ctr: 0.7; beta cell repl: 0.0; OPRM1-OPRD1 ag: 0.3; HTR5A inv ctr: -2.7; MOR-DOR inv ag: -1.7; V-ATPase pH: -3.4

Results for O=C(Nc1ccccc1)NC1(C(=O)N2CCN(c3ncccn3)CC2)CCCCC1 ?
HTR5A ag ctr: 5.9; beta cell repl: -1.7; OPRM1-OPRD1 ag: 0.6; HTR5A inv ctr: 5.2; MOR-DOR inv ag: -3.6; V-ATPase pH: 15.8*

What do the screens show for `CCOC(=O)c1sc(=S)n(-c2ccc(Cl)cc2)c1C`?
HTR5A ag ctr: -6.1; beta cell repl: -2.3; OPRM1-OPRD1 ag: 0.7; HTR5A inv ctr: 6.1; MOR-DOR inv ag: -4.0; V-ATPase pH: -0.4

Screens as filed in PubChem BioAssay.
